Results: PubChem BioAssay AID1159580 (chemical genetic matrix, 2015)
Among all 5,500 compounds or so, about 2,000 (36%) were called active. Inconclusive results (about 18%) are left out. No stated cut-off is given here; in the data, active means normalized growth mostly below about 0.91 (no sharp cut-off); inconclusive means no clear call, values can overlap the other calls; inactive means mostly above about 0.92. The list shows a part of the results.

Assay: chemical genetic growth profiling, strain panel (AID 1159580);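 further: tested at 20 µM; growth read once vehicle control cultures reached saturation at 30 °C; 1 = growth at the plate median or of vehicle wells; lower values mean less growth of the strain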
Conditions: growth OD

Measured: normalized growth

CC(=O)Oc1ccc2c(c1)CCC1C2CC[C@@]2(C)C1CC[C@@H]2OC(C)=O (stereo not given in full)
active: S. cerevisiae deletion strains, locus YLR262C, strain YPT6 (second series), hits give low values 0.663
inactive: S. cerevisiae deletion strains, locus YJR075W, strain HOC1, hits give low values 0.957 | S. cerevisiae deletion strains, locus YKL009W, strain mrt4, hits give low values 0.956 | S. cerevisiae deletion strains, locus YKL068W, hits give low values 0.971 | S. cerevisiae deletion strains, locus YKL085W, strain MDH1 (second series), hits give low values 0.959 | S. cerevisiae deletion strains, locus YKL085W, strain MDH1, hits give low values 0.959 | S. cerevisiae deletion strains, locus YKL160W, strain elf1, hits give low values 1 | S. cerevisiae deletion strains, locus YKL190W, strain CNB1, hits give low values 0.961 | S. cerevisiae deletion strains, locus YKR001C, strain vps1, hits give low values 0.98 | S. cerevisiae deletion strains, locus YKR026C, strain gcn3, hits give low values 0.973 | S. cerevisiae deletion strains, locus YKR091W, strain srl3, hits give low values 0.99 | S. cerevisiae deletion strains, locus YLL001W, strain dnm1, hits give low values 0.96 | S. cerevisiae deletion strains, locus YLL026W, hits give low values 0.991 | S. cerevisiae deletion strains, locus YLL041C, strain sdh2, hits give low values 0.996 | S. cerevisiae deletion strains, locus YLR027C, strain aat2, hits give low values 0.997 | S. cerevisiae deletion strains, locus YLR039C, strain RIC1, hits give low values 0.838 | S. cerevisiae deletion strains, locus YLR058C, strain SHM2, hits give low values 0.968 | S. cerevisiae deletion strains, locus YLR102C, strain apc9, hits give low values 0.968 | S. cerevisiae deletion strains, locus YLR113W, strain HOG1, hits give low values 0.911 | S. cerevisiae deletion strains, locus YLR221C, strain rsa3, hits give low values 0.958 | S. cerevisiae deletion strains, locus YLR258W, strain gsy2, hits give low values 0.991 | S. cerevisiae deletion strains, locus YLR262C, strain YPT6, hits give low values 0.729 | S. cerevisiae deletion strains, locus YLR268W, strain sec22, hits give low values 0.986 | S. cerevisiae deletion strains, locus YLR320W, strain mms22, hits give low values 0.908 | S. cerevisiae deletion strains, locus YLR330W, strain CHS5, hits give low values 0.981 | S. cerevisiae deletion strains, locus YLR342W, strain FKS1 (second series), hits give low values 1.03 | S. cerevisiae deletion strains, locus YLR342W, strain FKS1, hits give low values 0.969 | S. cerevisiae deletion strains, locus YLR357W, strain rsc2, hits give low values 1 | S. cerevisiae deletion strains, locus YLR370C, strain arc18, hits give low values 0.977 | S. cerevisiae deletion strains, locus YLR371W, strain rom2, hits give low values 0.981 | S. cerevisiae deletion strains, locus YLR384C, strain iki3, hits give low values 0.985 | S. cerevisiae deletion strains, locus YLR418C, strain cdc73, hits give low values 0.963 | S. cerevisiae deletion strains, locus YML016C, strain PPZ1, hits give low values 0.974 | S. cerevisiae deletion strains, locus YML032C, strain rad52, hits give low values 0.974 | S. cerevisiae deletion strains, locus YML120C, strain ndi1, hits give low values 0.97 | S. cerevisiae deletion strains, locus YML124C, strain tub3, hits give low values 0.965 | S. cerevisiae deletion strains, locus YMR058W, strain fet3, hits give low values 1 | S. cerevisiae deletion strains, locus YMR078C, strain ctf18, hits give low values 0.964 | S. cerevisiae deletion strains, locus YMR125W, strain sto1, hits give low values 0.994 | S. cerevisiae deletion strains, locus YMR129W, hits give low values 0.989 | S. cerevisiae deletion strains, locus YMR205C, strain PFK2, hits give low values 0.947 | S. cerevisiae deletion strains, locus YMR223W, strain ubp8, hits give low values 0.984 | S. cerevisiae deletion strains, locus YMR231W, strain pep5, hits give low values 1.02 | S. cerevisiae deletion strains, locus YMR263W, strain SAP30, hits give low values 0.967 | S. cerevisiae deletion strains, locus YMR307W, strain GAS1, hits give low values 1.12 | S. cerevisiae deletion strains, locus YNL067W, strain RPL9B, hits give low values 0.957 | S. cerevisiae deletion strains, locus YNL071W, strain lat1, hits give low values 0.97 | S. cerevisiae deletion strains, locus YNL128W, strain TEP1, hits give low values 0.986 | S. cerevisiae deletion strains, locus YNL183C, strain NPR1, hits give low values 0.894 | S. cerevisiae deletion strains, locus YNL209W, strain ssb2, hits give low values 1.02 | S. cerevisiae deletion strains, locus YNL233W, strain BNI4, hits give low values 0.938 | S. cerevisiae deletion strains, locus YNL248C, strain rpa49, hits give low values 0.986 | S. cerevisiae deletion strains, locus YNL250W, strain rad50, hits give low values 0.972 | S. cerevisiae deletion strains, locus YNL271C, strain bni1, hits give low values 0.996 | S. cerevisiae deletion strains, locus YNL298W, strain CLA4, hits give low values 0.969 | S. cerevisiae deletion strains, locus YNL307C, strain MCK1, hits give low values 0.958 | S. cerevisiae deletion strains, locus YNL322C, strain KRE1 (second series), hits give low values 0.988 | S. cerevisiae deletion strains, locus YNR049C, strain mso1, hits give low values 0.99 | S. cerevisiae deletion strains, locus YNR052C, strain pop2, hits give low values 0.985 | S. cerevisiae deletion strains, locus YOL006C, strain TOP1, hits give low values 0.796 | S. cerevisiae deletion strains, locus YOL012C, strain htz1 1.06 | S. cerevisiae deletion strains, locus YOL147C, strain pex11, hits give low values 0.969 | S. cerevisiae deletion strains, locus YOR001W, strain rrp6, hits give low values 0.972 | S. cerevisiae deletion strains, locus YOR061W, strain CKA2, hits give low values 0.937 | S. cerevisiae deletion strains, locus YOR069W, strain VPS5, hits give low values 0.987 | S. cerevisiae deletion strains, locus YOR070C, strain gyp1, hits give low values 1.01 | S. cerevisiae deletion strains, locus YOR080W, strain dia2, hits give low values 1.02 | S. cerevisiae deletion strains, locus YOR083W, strain WHI5, hits give low values 0.936 | S. cerevisiae deletion strains, locus YOR106W, strain vam3, hits give low values 1.03 | S. cerevisiae deletion strains, locus YOR136W, strain idh2, hits give low values 0.982 | S. cerevisiae deletion strains, locus YOR144C, strain elg1, hits give low values 0.968 | S. cerevisiae deletion strains, locus YOR184W, strain ser1, hits give low values 0.906 | S. cerevisiae deletion strains, locus YOR231W, strain MKK1, hits give low values 0.923 | S. cerevisiae deletion strains, locus YOR265W, strain rbl2, hits give low values 0.992 | S. cerevisiae deletion strains, locus YOR270C, strain vph1, hits give low values 0.968 | S. cerevisiae deletion strains, locus YOR290C, strain snf2, hits give low values 0.968 | S. cerevisiae deletion strains, locus YOR316C, strain cot1, hits give low values 0.965 | S. cerevisiae deletion strains, locus YPL051W, strain arl3, hits give low values 1.01 | S. cerevisiae deletion strains, locus YPL055C, strain LGE1, hits give low values 0.838 | S. cerevisiae deletion strains, locus YPL078C, strain atp4, hits give low values 1.04 | S. cerevisiae deletion strains, locus YPL106C, strain sse1, hits give low values 1.03 | S. cerevisiae deletion strains, locus YPL240C, strain hsp82, hits give low values 1 | S. cerevisiae deletion strains, locus YPL241C, strain CIN2, hits give low values 0.972 | S. cerevisiae deletion strains, locus YPL256C, strain CLN2, hits give low values 0.924 | S. cerevisiae deletion strains, locus YPR119W, strain clb2, hits give low values 0.955 | S. cerevisiae deletion strains, locus YPR141C, strain kar3, hits give low values 0.97 | S. cerevisiae deletion strains, locus YPR163C, strain tif3, hits give low values 0.979 | S. cerevisiae deletion strains, locus YPR167C, strain met16, hits give low values 0.975 | S. cerevisiae deletion strains, strain wtn01, hits give low values 0.972 | S. cerevisiae strains, strain wild type, hits give low values 0.958
